IMPase Li inh – qHTS Assay for Identifying the Cell-Membrane Permeable IMPase Inhibitors: Potentiation with Lithium; CHO-M1 cells, IP1 TR-FRET (IP-One), carbachol + lithium; Potency, µM (highest dose often 59.4 µM), without a hit: top-dose activity, negative = IMPase inhibition, actives largely listed as inhibitors; 210,000 tested, 0.35% active;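 note: IP1 builds up when IMPase is blocked and the TR-FRET signal falls; potency is the fitted concentration of half-maximal effect; plate controls were basal vehicle for no effect and high inhibitor control for full effect; nearly all actives have a fitted effect of over 50% in size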
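Concentration–response in CHO-M1 cells, lithium-potentiated; 30 min at 37C. IP1 detected by competitive TR-FRET after 10 min lysis at RT. Hill-fitted AC50.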
ALOX15B inhib – qHTS Assay for Inhibitors of 15-hLO-2 (15-human lipoxygenase 2); Polyunsaturated fatty acid lipoxygenase ALOX15B (Homo sapiens), O15296; purified 15hLO-2, xylenol orange hydroperoxide absorbance; Potency, µM (doses to about 57.1 µM), for the others: at the top dose activity change, negative = inhibition, most hits filed as inhibitors; 110,000 tested, 0.56% active; note: potency is the fitted concentration of half-maximal effect; nearly all actives have a fitted effect of over 60% in size
Target sequence (O15296 whole entry, looked up): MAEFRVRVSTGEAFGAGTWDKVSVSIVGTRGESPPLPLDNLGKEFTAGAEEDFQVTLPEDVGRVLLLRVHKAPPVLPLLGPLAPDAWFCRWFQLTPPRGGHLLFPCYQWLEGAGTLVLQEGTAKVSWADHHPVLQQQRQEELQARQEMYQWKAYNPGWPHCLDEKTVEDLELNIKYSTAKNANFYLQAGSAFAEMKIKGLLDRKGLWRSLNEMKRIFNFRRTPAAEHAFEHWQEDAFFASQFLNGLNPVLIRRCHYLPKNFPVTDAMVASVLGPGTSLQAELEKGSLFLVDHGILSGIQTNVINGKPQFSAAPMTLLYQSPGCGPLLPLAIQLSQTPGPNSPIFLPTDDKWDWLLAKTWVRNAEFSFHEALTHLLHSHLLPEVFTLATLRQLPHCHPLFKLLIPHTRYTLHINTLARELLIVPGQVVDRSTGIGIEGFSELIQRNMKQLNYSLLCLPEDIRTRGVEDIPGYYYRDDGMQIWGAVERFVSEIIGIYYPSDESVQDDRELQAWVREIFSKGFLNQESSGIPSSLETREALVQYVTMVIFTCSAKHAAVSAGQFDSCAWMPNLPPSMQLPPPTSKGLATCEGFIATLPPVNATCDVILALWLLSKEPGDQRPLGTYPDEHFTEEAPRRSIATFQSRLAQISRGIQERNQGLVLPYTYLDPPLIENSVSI
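Purified human 15hLO-2 (50 nM) preincubated 15 min with compound, then 45 uM arachidonic acid for 90 min at RT in 25 mM Hepes pH 7.5, 0.01% Triton X-100. Hydroperoxide detected by Fe-xylenol orange; 573/405 nm absorbance ratio.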
ALOX12 inhib – qHTS Assay for Inhibitors of 12-hLO (12-human lipoxygenase); Polyunsaturated fatty acid lipoxygenase ALOX12 (Homo sapiens), P18054; purified 12-hLO, xylenol orange hydroperoxide absorbance; Potency, µM (doses to about 57.1 µM), without a hit: at the top dose activity change, negative = inhibition, most hits filed as inhibitors; 150,000 tested, 0.12% active; AID 1452, 2008; note: potency is the fitted concentration of half-maximal effect; nearly all actives have a fitted effect of over 55% in size
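Hydroperoxide output read as Fe(III)-xylenol orange absorbance, 573-to-405 nm ratio, after 30 min reaction with 40 uM arachidonic acid. Enzyme: 150 nM purified human 12hLO, 15 min compound preincubation; 25 mM Hepes pH 7.0, room temperature.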
PNC assembly inh – High Content Assay for Compounds that inhibit the Assembly of the Perinucleolar Compartment; 140,000 tested, 3.1% active; AID 2417, 2010; PC3M PTB-GFP, PNC prevalence imaging, 16 h; hits give low values; activity change (PNC), negative = inhibition, % at 10 µM;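 active = readout at or below -70, meaning at least 70% loss of cells showing the perinucleolar compartment, a nuclear body marking cancer cells; inconclusive = readout between -30 and a set limit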;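 note: plate controls were DMSO wells for no effect and camptothecin positive control wells for full effect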
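PC3M cells stably expressing PTB-GFP, 750–1000 cells/well, treated 16 h at 37 °C with compound (23 nl of library stock), in duplicate. After paraformaldehyde fixation and Hoechst stain, imaged at 20x; PNC prevalence scored by image analysis.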
HPGD inh – qHTS Assay for Inhibitors of HPGD (15-Hydroxyprostaglandin Dehydrogenase). Potency, µM, without a hit: at the highest dose activity change, negative = inhibition, actives largely listed as inhibitors. 15-hydroxyprostaglandin dehydrogenase [NAD(+)] (Homo sapiens), P15428. purified HPGD, NADH fluorescence kinetic, PGE2 substrate. 150,000 tested, 4.3% active; active = well fitted inhibition curve with a large enough effect, not every such curve was filed as active; inconclusive = small, poorly fitted or top-dose-only effect, or another doubt; inactive = no such curve, though single readings can be large or run the other way; note: potency is the fitted concentration of half-maximal effect
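20 nM HPGD preincubated 15 min at room temperature with compound in 50 mM Tris-HCl pH 8, 0.01% Tween 20. Started with 1 mM NAD+ and 30 uM prostaglandin E2; NADH fluorescence (360/450 nm) read 5 times over 30-s intervals, last minus first.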
IMPase inh – qHTS Assay for Identifying the Cell-Membrane Permeable IMPase Inhibitors. inhibition (IP1 accumulation), % at 46.1 µM. 120,000 tested, under 10 active. CHO-M1 cells, IP1 accumulation, HTRF TR-FRET ratio. Inositol monophosphatase 1 (Rattus norvegicus), P97697; active = well fitted curve in the direction sought with a large enough effect in the signal ratio, not every such curve was filed as active; inconclusive = small, poorly fitted or top-dose-only effect, or a change in a side signal; inactive = no such curve, though single readings can be large or run the other way; the % refers to the signal ratio;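 note: cells stimulated with carbachol in lithium chloride buffer; plate controls were DMSO basal wells for no effect and reference inhibitor wells for full effect; higher means more IMPase inhibition seen as more IP1 and lower FRET ratio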
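In this qHTS, compounds (final up to 46 uM) act on CHO-M1 cells that are then activated through the M1 receptor with carbachol, in pH 7.4 buffer containing 50 mM LiCl, for 30 min. IP1 accumulation is quantified by the IP-One immunoassay.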
Starred values were filed as active, the others as inactive; ? = inconclusive; · = not tested or not shown; ! = not confirmed by another sample; [ ] = another dose, or the depositor's remark. A selection: hits, their analogues and other compounds. The true share with any hit is near 5.4%. Unless noted, calls come from the whole dose curve; as a rule, active = well fitted curve in the direction sought with a large enough effect; inconclusive = small, poorly fitted or top-dose-only effect, or another doubt; inactive = no such curve, though single readings can be large; an effect the other way counts as inactive or inconclusive. Unless noted, % is set by controls: 0 for no effect and ±100 for the full control effect.

SMILES	IMPase Li inh	ALOX15B inhib	ALOX12 inhib	PNC assembly inh	HPGD inh	IMPase inh
Cc1cccc(Cn2cnc3c(nnn3Cc3ccc(F)cc3)c2=O)c1	10.3%[38.3 µM]	·	-3.9%	58.5	14.1µM*	7.6
O=C(c1ccccc1)N1CCN(C(=O)C23CC4CC(CC(C4)C2)C3)CC1	-7.5%[38.3 µM]	-4.4%	-5.4%	-126.9*	-8.8%	-8.6
Cc1sc2nc(CN3CCOCC3)[nH]c(=O)c2c1-c1ccccc1	-13.0%	·	-3.9%	-110.3*	0.5%	·
CCCOC(=O)c1ccc(NC(=O)CC(C)(C)C)cc1	-0.4%	·	·	·	·	·
CCC(C)(C)NC(=O)c1ccc2c(c1)S(=O)(=O)c1ccccc1C2=O	?	-7.3%	-10.5%	?	25.1µM*	11.4
CC(C)(C)C1CCc2c(sc(NC(=O)C3CC=CCC3C(=O)O)c2C#N)C1 (centres undefined)	0.6%	·	-2.4%	?	15.8µM*	·
CN(C)CCCN1C(=O)C(O)=C(C(=O)c2cc3ccccc3o2)C1c1ccccc1 (centres undefined)	10µM*	21.0%	1.8%	42.7	-4.8%	?
Cc1cccc(Oc2nc3ccccn3c(=O)c2/C=C(\C#N)c2nc3ccccc3s2)c1C	·	·	·	·	·	0.5
Cc1ccc(-n2nnc3c(=O)n(Cc4cccc(C)c4)cnc32)cc1	22.1%[38.3 µM]	-5.6%	-2.9%	-17.7	3.98µM*	9.4
O=C(c1ccccc1-c1nc(-c2ccccc2)no1)N1CCOCC1	-8.6%[38.3 µM]	-0.7%	-2.9%	?	5.6%	-1.1
Cc1cccc(N(CC(=O)NCCSCc2cccc(Cl)c2)S(=O)(=O)c2ccccc2)c1C	·	·	·	·	·	-0.3
Cc1ccc(CC(=O)NCc2ccc(Cl)cc2)cc1	4.9%	·	·	·	·	·
Nn1c(SCC(=O)Nc2ccc3c(c2)OCO3)nnc1-c1ccncc1	-11.1%[38.3 µM]	1.7%	-4.7%	33.8	-8.7%	?
O=C(O)c1ccc(/C=N\N=C2c3ccccc3-c3ccccc32)cc1	2.8%	-8.1%[11.4 µM]	-1.4%[11.4 µM]	·	-0.8%	·
CCOC(=O)CSc1nc2c([nH]c3ccccc32)c(=O)n1C	35.1%[38.3 µM]	-3.9%	-1.7%	-14.4	-11.0%	27.0
COc1ccc(N2C(=O)C(Cl)=C(Nc3ccccc3O)C2=O)cc1	-11.1%[38.3 µM]	?	-12.7%	?	14.1µM*	15.3
COc1ccc(C(=O)N/C(=C\c2cn(C)c3ccccc23)C(=O)OCC(C)C)cc1	0.1%	·	2.8%	?	-15.7%	·
Cc1cc(C)nc(NS(=O)(=O)c2ccc(NC(=O)CSc3nc(-c4ccccc4)c(C#N)c(=O)[nH]3)cc2)n1	11.2µM*	·	·	·	·	·
CC(C)(C)Cc1nnc(NS(=O)(=O)c2ccccc2)s1	-1.7%	·	·	·	·	·
Cc1cc(-c2ccccc2)nc(N2CCC(C(=O)NC(C)C)CC2)n1	8.3%[38.3 µM]	-13.4%	-5.8%	-99.6*	?	0.9
CCOc1ccc(CCNC(=O)C2CCN(S(=O)(=O)N3CCCCC3)CC2)cc1OCC	-0.7%	·	-0.9%	83.7	-3.3%	·
CC1CCCCN1C(=O)CSc1ccc(-c2ccc(F)cc2)nn1 (centres undefined)	-0.5%[38.3 µM]	-1.1%	0.5%	?	22.4µM*	-8.4
CCCCCC(=O)NNC(=S)NC(=O)c1cccc([N+](=O)[O-])c1	-6.2%	·	-11.5%	14.3	10µM*	·
Cc1ccc(Cl)cc1N1CCN(C(c2ccc(F)cc2)c2nnc(-c3ccccc3)o2)CC1 (centres undefined)	·	·	·	·	·	3.1
Cc1cc(C)n2c(=S)[nH]nc2n1	8.0%[38.3 µM]	6.31µM*	?	-139.2*	2.82µM*	-12.2
SMILES	IMPase Li inh	ALOX15B inhib	ALOX12 inhib	PNC assembly inh	HPGD inh	IMPase inh
COc1ccc(-n2c(N)c(C(=O)NCC3CCCO3)sc2=S)cc1 (centres undefined)	28.5%[38.3 µM]	-12.7%	-1.3%	47.9	15.8µM*	-3.8
Nc1cc(C(=O)O)[nH]c(=O)n1	-0.4%	-0.9%[11.4 µM]	1.0%[11.4 µM]	·	-9.4%	·
Cn1c(=O)c2[nH]c(CCC(=O)O)nc2n(C)c1=O	-1.3%	-4.4%[11.4 µM]	-0.8%[11.4 µM]	·	-4.8%	·
CCCCOC(=O)/C(=C/c1cn(C)c2ccccc12)NC(=O)c1ccc(OC)cc1	-2.0%	·	3.6%	-93.3*	-1.4%	·
Cc1ccc(C)c(C(=O)CSc2n[nH]c(C)n2)c1	·	-12.1%	-24.9%	-6.2	·	10.7
CN1CC=C2C(C#N)=C(N)C(C#N)(C#N)[C@H](c3cccs3)[C@H]2C1	4.2%	·	-2.9%	-94.1*	?	-13.4
CCOc1cc(Cl)c(NC(=O)CC)cc1OCC	-0.4%	·	-3.9%	-113.8*	-0.8%	·
COc1ccc(CN2CCN(CC(O)Cn3c4ccccc4c4ccccc43)CC2)cc1 (centres undefined)	9.8%	·	-4.6%	-101.7*	-7.7%	·
O=C(OCn1ncc(Cl)c(Cl)c1=O)c1ccc(C(F)(F)F)cc1	-3.5%[38.3 µM]	·	0.5%	6.2	-8.0%	0.0
O=C(Cc1cccs1)NCc1ccc(F)cc1	-0.7%[38.3 µM]	5.2%[2.29 µM]	-7.8%	8.6	25.1µM*	-1.7
COC(=O)C1CCN(S(C)(=O)=O)CC1	1.2%	·	2.5%	-100.0*	-8.2%	0.1
CCOP(=O)(c1ccccc1)c1nc(-c2ccc(F)cc2)oc1N1CCCCC1 (centres undefined)	6.8%[38.3 µM]	11.3%	-8.3%	-87.4*	-11.1%	9.7
CC(=O)c1ccc(NC(=O)c2ccccc2Sc2ncnc3sc(C)c(C)c23)cc1	12.2%	·	4.1%	?	-19.2%	·
Cc1cc2nc(C3CCN(CC4COc5ccccc5O4)CC3)[nH]c2cc1C (centres undefined)	-7.8%[38.3 µM]	47.7%[11.4 µM]	-26.3%	-82.3*	-3.0%	16.5[1.84 µM]
Cc1ccc(NC(=S)N(CCN(C)C)Cc2cc3cc(C)cc(C)c3[nH]c2=O)cc1	1.7%	·	0.1%	-116.4*	-4.3%	·
C=CC1=C2C=C(C3CC3)N(Cc3ccccc3)C=C2C(=O)C(C)(OC(=O)c2ccco2)C1=O (centres undefined)	1.8%	·	1.8%[11.4 µM]	·	-0.7%	·
